From PubChem
Only some compounds are listed: those with a hit (about 8.3% of all), similar ones and a draw of the others.
Giardia killer: Giardia lamblia killing. Giardia lamblia trophozoite viability. activity change, % at 7.66 µM, hits read low. 340,000 compounds, 0.15% hits. AID 540267; in the data active means activity change below about -80%; inconclusive means between about -30% and that limit;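 further: parasites exposed to compound for two days anaerobically before the ATP read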
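Trophozoites 100 cells/well + cpd; 48 hrs, 37 deg C, anaerobic. ATPLite 1-Step added, 15-30 min RT, luminescence read (ATP-based viability).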
SW480 rereplic: DNA re-replication induction in SW480 cells | SW480 DNA re-replication, Hoechst DNA content imaging, 48 h | Potency, µM (series often up to 46.1 µM), actives largely listed as activators | 340,000 compounds, 1.8% hits | AID 624297; further: nearly all actives have a fitted effect of over 55% in size
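Quantitative HTS format with DMSO vehicle controls; 48 hr drug incubation at 37 C, then 40 min Hoechst staining and scanning imager measurement at 405 nm excitation.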
BCR signal inh: inhibitors of chronic active B-cell receptor signaling. ABC-DLBCL IkBa-CBG/CBR reporter, luminescence ratio, 4 h. Potency, µM (highest dose often 46.1 µM), hits mostly inhibitors. 340,000 compounds, 0.05% hits. AID 493014; active means well fitted inhibition curve with a large enough effect in the signal ratio, with a control signal flat, not every such curve was filed as active; inconclusive means small, poorly fitted or top-dose-only effect, or effect the other way, or a change in a side signal; the % refers to the signal ratio
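Doxycycline induced both beetle luciferases in TMD8 lymphoma cells; IKK-driven degradation limits the IkappaBalpha-fused green signal, while red luminescence normalises for cell number and nonspecific effects. Compounds tested up to 46 uM, 4 hrs.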
Gal4-VP16 FLuc: counter-screen for ROR gamma inhibitors: Gal4-VP16 reporter; 310,000 compounds, 3.5% hits; Drosophila S2 Gal4-VP16 UAS-luciferase, luminescence, 20 h; Potency, µM (doses to about 53.6 µM), most hits filed as inhibitors;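 further: Gal4-VP16 expression switched on by copper sulfate through the metallothionein promoter; nearly all actives have a fitted effect of over 50% in size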
MCF10A rereplic: DNA re-replication induction in MCF 10a cells; Potency, µM (series often up to 46.1 µM), most hits filed as activators; 350,000 compounds, 2.9% hits; MCF 10A DNA re-replication, Hoechst nuclear intensity, 48 h; further: nearly all actives have a fitted effect of over 50% in size
RORg inh: inhibitors of mouse ROR gamma transcriptional activity | P51450 | Drosophila S2 Gal4-RORgamma UAS-luciferase reporter, 20 h | 310,000 compounds, 5.4% hits | Potency, µM (titrated, usually from 53.6 µM), actives largely listed as inhibitors; further: nearly all actives have a fitted effect of over 60% in size
Target sequence (P51450 whole entry, looked up, the tested form may be a part): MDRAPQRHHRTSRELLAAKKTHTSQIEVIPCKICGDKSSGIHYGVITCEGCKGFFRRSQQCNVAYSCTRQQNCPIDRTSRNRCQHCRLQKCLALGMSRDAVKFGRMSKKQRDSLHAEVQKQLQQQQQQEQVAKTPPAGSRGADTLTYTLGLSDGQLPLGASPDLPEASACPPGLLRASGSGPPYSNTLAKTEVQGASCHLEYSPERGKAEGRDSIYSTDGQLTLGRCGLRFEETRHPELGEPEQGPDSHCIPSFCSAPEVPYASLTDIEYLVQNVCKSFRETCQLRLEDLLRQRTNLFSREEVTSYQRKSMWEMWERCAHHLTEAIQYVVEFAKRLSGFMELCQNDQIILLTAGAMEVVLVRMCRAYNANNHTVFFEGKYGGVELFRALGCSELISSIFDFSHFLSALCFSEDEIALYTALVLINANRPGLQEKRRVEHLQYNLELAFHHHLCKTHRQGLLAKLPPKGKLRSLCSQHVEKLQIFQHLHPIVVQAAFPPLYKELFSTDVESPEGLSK
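Schneider cells (Drosophila), stable Gal4 DBD–ROR gamma + UAS-luc; 1 hr cmpd preincubation; Cu2+ induction 700 uM final; 20 hr ambient; luminescence.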
Each line names hits and unclear results; the compound was inactive in the other large screens. Unless noted, the call rests on the fitted dose curve; in most records, active means well fitted curve in the direction sought with a large enough effect; inconclusive means small, poorly fitted or top-dose-only effect, or another doubt; inactive means no such curve, though single readings can be large; an effect the other way counts as inactive or inconclusive.

Cc1oc(-c2ccc(F)cc2)nc1CN(Cc1ccccn1)CC1CCCO1 (centres undefined)	BCR signal inh inconclusive
COc1cc2c3c([nH]c2cc1F)C(=O)NCC3	none (no result: BCR signal inh, Gal4-VP16 FLuc, RORg inh)
COc1cc2c(cc1OC)C(c1ccccc1Cl)N(C)CC2 (centres undefined)	MCF10A rereplic inconclusive
N=C1C(c2nc3ccccc3[nH]2)=C(O)CN1c1ccc(F)cc1	RORg inh 5µM
C=CCn1c(SCC(=O)NC2CCS(=O)(=O)C2)nnc1-c1cc2c(s1)CCC(CC)C2 (centres undefined)	BCR signal inh inconclusive, RORg inh inconclusive
COC(=O)N=Nc1c(O)n(Cc2ccccc2)c2ccccc12	none
CCN(CC)C(=O)CSCC(=O)Nc1ccccc1	MCF10A rereplic 8.2µM
CCCCn1c(-c2cc(Cl)ccc2OC)n[nH]c1=S	SW480 rereplic inconclusive, Gal4-VP16 FLuc 10µM, RORg inh 3.2µM (no result: BCR signal inh)
Cc1sc2ncnc(NCCCO)c2c1C	none
CN(C(=S)NC(=O)CCCOc1ccc(Cl)cc1Cl)c1ccccc1	SW480 rereplic inconclusive, BCR signal inh inconclusive, RORg inh 5.62µM
O=C(NC(=S)NNC(=O)c1ccccc1[N+](=O)[O-])c1ccccc1	BCR signal inh inconclusive, Gal4-VP16 FLuc 3.2µM, RORg inh 4.5µM
Cc1cc(N2CCN(C)CC2)nc2ccc(NC(=S)N3CCN(c4ccc(F)cc4)CC3)cc12	Giardia killer -85, SW480 rereplic inconclusive, MCF10A rereplic inconclusive, RORg inh inconclusive
CCOc1ccc(/C=C2\SC(=S)N(CC(=O)N(CCO)C(C)(C)C)C2=O)cc1	Gal4-VP16 FLuc 11.2µM, RORg inh 7.08µM
COc1ccccc1N1CCN(Cc2ccc(Br)o2)CC1	BCR signal inh inconclusive, Gal4-VP16 FLuc 20µM
S=C(NCc1ccccn1)Nc1ccccc1Cl	Gal4-VP16 FLuc inconclusive, RORg inh 10µM
COC(=O)Cn1c(CN(C)Cc2ccccc2)nc2c1c(=O)n(C)c(=O)n2C	Gal4-VP16 FLuc 12.6µM, RORg inh inconclusive
Cc1ccc(C(=O)N/C(=C\c2ccco2)C(=O)NCCN2CCOCC2)cc1C	none
COc1ccc(-n2cccc2/C=C/[N+](=O)[O-])cc1	SW480 rereplic 23µM, BCR signal inh inconclusive, Gal4-VP16 FLuc inconclusive, MCF10A rereplic 15µM, RORg inh 10µM
CCOC(=O)Cc1csc(NC(=O)CCN2C(=O)c3cccc([N+](=O)[O-])c3C2=O)n1	none
CC(=O)Nc1ccc(/C=C/C(=O)c2ccc3c(c2)OCCO3)cc1	SW480 rereplic inconclusive, BCR signal inh inconclusive, MCF10A rereplic inconclusive, RORg inh inconclusive
COC(=O)C(=O)Nc1cccc2cccnc12	none (no result: SW480 rereplic, BCR signal inh, Gal4-VP16 FLuc, MCF10A rereplic, RORg inh)
O=C(NCC1CCCO1)c1cc2c([nH]c3ccccc32)c(-c2cccc(Cl)c2)n1 (centres undefined)	SW480 rereplic 20.6µM, BCR signal inh inconclusive, MCF10A rereplic inconclusive, RORg inh inconclusive
C=C(C(=O)c1ccccc1)C(C)CC(=O)c1ccccc1 (centres undefined)	SW480 rereplic 21µM, BCR signal inh inconclusive, Gal4-VP16 FLuc 18µM, MCF10A rereplic inconclusive, RORg inh inconclusive
O=C(c1ccco1)N1N=C(c2cccs2)CC1c1ccccc1O (centres undefined)	MCF10A rereplic inconclusive
CSc1nnc(CSCc2ccc(Cl)cc2Cl)n1-c1ccccc1	MCF10A rereplic 11µM
Cc1cccc(OCCCC(=O)Nc2ccc(Br)cc2)c1	MCF10A rereplic inconclusive
C=CCOc1ccc(/C=C2\SC(=Nc3cccnc3)NC2=O)cc1	none
Cc1cccc(-n2c(-c3csc4ccccc34)n[nH]c2=S)c1	RORg inh 2µM
CC(=O)c1c(C)[nH]c(C2=NNC(=NC(C)(C)C)SC2)c1C	BCR signal inh inconclusive, Gal4-VP16 FLuc inconclusive, RORg inh inconclusive
COc1cc(NC(=S)NCCCN(C)C)c(OC)cc1NC(=O)c1ccco1	none
COc1ccc(-c2cc(CCC(=O)N3CCN(c4cc(C)ccc4C)CC3)[nH]n2)cc1	BCR signal inh inconclusive (no result: Gal4-VP16 FLuc, RORg inh)
